Experimental data as given in PubChem BioAssay AID457 (Sanford-Burnham Center for Chemical Genomics, 2006).
Among all 10,000 compounds or so, about 20 (0.2%) were called active. How the calls were made is not given here. Not all results are given here.

Test: enhancers of VCAM-1 display on endothelial cells, imaging, high-content imaging, pooled HUVEC, TNFa stimulus (AID 457);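 on augmentation: cells exposed to compound for 24 hours before fixing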
Conditions: TNFa-induced VCAM-1 immunofluorescence imaging;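 compounds tested at 5 µM in the well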

augmentation, inactive:
CC(C)Oc1cc2oc(=O)c3c(c2cc1Cl)CCC3
O=C(CSc1nc2ccccc2s1)N1CCN(C(=O)c2ccco2)CC1
CCOc1ccccc1N1CCN(S(=O)(=O)c2cccc3nsnc23)CC1
Cn1c(=O)c2c(nc(NCc3ccccc3)n2CCCc2ccccc2)n(C)c1=O
CCOC(=O)c1[nH]c(CSc2nnc(-c3ccc(OC)cc3)o2)c(C(=O)OCC)c1C
O=C(Nc1cnn(C23CC4CC(CC(C4)C2)C3)c1)c1cnn2c(C(F)(F)F)cc(-c3ccco3)nc12
Cc1noc(C)c1CSc1ccccc1C(=O)N1CCN(c2ccccc2)CC1
CCn1cc(C2=NCC(C)O2)c2ccccc21 (centres undefined)
CCC(=O)N1CCc2cc(Br)cc(S(=O)(=O)C3(C(=O)OC)CC3)c21
COc1ccc(Cl)cc1NC(=O)CCN1CCN(c2ccccc2C)CC1
COC(=O)c1ccc2ncccc2c1
Cc1cccc(C2CC(c3ccccc3)Nc3nc(N)nn32)c1 (centres undefined)
O=C(NCCCN1CCCC1=O)c1cncc(Br)c1
Cc1ccccc1-c1noc(N)c1C#N
COc1ccccc1-c1nnc(SCC(=O)NC2CCCCC2)o1
O=C(CSc1nnnn1-c1ccccc1Cl)Nc1ccc2c(c1)OCCO2
O=C(CCNC(=O)c1ccc(Br)o1)NC1CCCC1
N#Cc1cnn(Cc2ccc(Cl)cc2)c1N
COc1ccc(N2CCN(C(=O)CSc3ccccc3)CC2)cc1
Cc1csc(NC(=O)c2cccc(S(=O)(=O)N3CCCCC3)c2)n1
COCc1[nH]nc2c1C(c1cc(OC)c(O)c(OC)c1)C(C#N)=C(N)O2 (centres undefined)
Cc1cc(NC(=O)CCC(=O)N(c2cccnc2)C(C(=O)NC2CCCC2)c2ccccc2F)no1 (centres undefined)
CN(C)c1ccc(CNn2cnnc2)cc1
O=C(NC1CC2CCC1C2)c1ccc(CN2CCOCC2)cc1 (centres undefined)
CCOc1ccc2nc(NC(=O)CSc3nc4ccccc4c(=O)n3Cc3ccco3)sc2c1
c1ccc(-n2ncc3c(N4CCCCC4)ncnc32)cc1
CCOc1ccccc1C(=O)NCC(=O)OCC(=O)N1C(C)CCCC1C (centres undefined)
Cc1nc2oc3c(NCc4ccccn4)ncnc3c2c2c1COC(C)(C)C2
O=C(c1ccc(NS(=O)(=O)c2cccs2)cc1)N1CCCCC1
COCCNC(=O)c1ccc2c(c1)nc(C)n2-c1cccc(F)c1
O=C(c1ccc(Cl)cc1)N(Cc1cccs1)C1CCS(=O)(=O)C1 (centres undefined)
CN(C(=O)c1c(Cl)nc2sccn12)C1CCCCC1
O=C(COC(=O)C1=COCCO1)Nc1ccccc1Oc1ccccc1
O=C(CN1C(=O)CSC1=O)Nc1ccc(N2CCOCC2)cc1
CCN(CC)CCN1C(=O)C(=O)/C(=C(/O)c2c(C)[nH]c(C(=O)OC)c2C)C1c1ccco1 (centres undefined)
CCNC(=O)N(C)c1nncnc1C(=O)NC
Cc1noc(C)c1S(=O)(=O)N1CCC(C(=O)N2CCN(Cc3ccc4c(c3)OCO4)CC2)CC1
O=C(CSc1nnc(-c2ccncc2)n1-c1ccc(F)cc1)NC(=O)NCc1ccco1
COc1ccc(S(=O)(=O)NC(CC(=O)NCc2ccco2)c2ccco2)cc1 (centres undefined)
COc1ccc2nc(NC(=O)C3CCCN(S(=O)(=O)c4cccc5nsnc45)C3)sc2c1 (centres undefined)
COC(=O)C(CCCCNC(=O)OCc1ccccc1)NC(=O)CN (centres undefined)
CCCCC(CC)Cn1c2nc3ccccc3nc2c2c(=N)oc(C)nc21 (centres undefined)
O=C(CCCN1C(=O)c2ccccc2C1=O)NCc1cccnc1
CCN(CC)S(=O)(=O)c1cccc(-c2nnc(SCC(N)=O)n2CCc2ccccc2)c1
CCc1c(C(=O)Nc2cc(C)ccc2OC)[nH]c(C)c1C(C)=O
COC(=O)c1ccc(-c2nn(C)c(=O)c3ccccc23)cc1
Cc1cc2ncn(S(=O)(=O)c3ccc(S(=O)(=O)N4CCOCC4)cc3)c2cc1C
Cc1ccccc1NC(=O)CN1CCC(NC(=O)Nc2ccccc2)CC1
O=C(Nc1ccc(O)cc1)C1CCCN1S(=O)(=O)c1ccc(F)cc1 (centres undefined)
O=c1c2ccccc2cnn1-c1nc2ccccc2s1
CCc1nnc(NC(=O)CSc2nc3ccccc3s2)s1
Cc1cccc(C(=O)N(C)c2nnc(-c3ccncc3)s2)c1
CCOC(=O)CC1(CC(=O)OCC)NC(=O)c2c(C)sc(C(=O)OCC)c2N1
CCSc1nc(-c2ccc(OC)cc2)ccc1C#N
COC(=O)c1ccccc1NC(=O)c1cc(-c2ccc(OC)c(OC)c2)on1
Cc1cccc(N(CC(=O)Nc2ccc(CC#N)cc2)S(C)(=O)=O)c1
COc1ccc(CN(C(=O)c2oc3ccccc3c2C)C2CCS(=O)(=O)C2)cc1 (centres undefined)
Cn1c(=O)c2ncn(CC(=O)NCCOc3ccc(C(C)(C)C)cc3)c2n(C)c1=O
CSc1nc2ccc(S(=O)(=O)N3CCOCC3)cc2s1
Cn1c(Cc2cccs2)nnc1SCC(=O)N1CCc2ccccc21
O=S(=O)(c1cccc(S(=O)(=O)N2CCC(N3CCCCC3)CC2)c1)N1CCOCC1
Cc1ccccc1CS(=O)(=O)Cc1ccc(C(=O)NCCCN2CCOCC2)o1
COc1cccc(-c2noc(CCC(=O)NC3CCCCC3)n2)c1
CCOC(=O)CSC1=Nc2ccccc2C2=NC(CC(=O)NCc3ccc(OC)cc3)C(=O)N12 (centres undefined)
Cc1cc(NC(=O)C23CCC(C)(c4nc5cc(Cl)c(Cl)cc5nc42)C3(C)C)no1 (centres undefined)
Cc1ccc(/C(O)=C2\C(=O)C(=O)N(CCCN(C)C)C2c2ccccn2)cc1 (centres undefined)
O=C(OCc1ccc2c(c1)OCO2)c1ccc(S(=O)(=O)N2CCCCC2)cc1
CCN(CC)S(=O)(=O)c1ccc(S(=O)(=O)N(Cc2ccccn2)Cc2ccco2)cc1
O=C(COc1ccc(S(=O)(=O)NC2CCCCC2)cc1)NCc1ccccn1
CCCCOc1ccc(N(CC(=O)NC2CCCC2)C(=O)CCC(=O)Nc2ccccn2)cc1
CS(=O)(=O)Nc1ccc(C(=O)NCc2ccco2)cc1
CCN(Cc1nc2cc(OC)c(OC)cc2c(=O)[nH]1)C(=O)c1ccc(S(=O)(=O)N(C)C)cc1
O=C(CP(=O)(c1ccccc1)c1ccccc1)N1CCCCC1
Cc1cnc(C(=O)Nc2ccc(N3CCN(C(=O)OC(C)(C)C)CC3)cc2)cn1 14.8%
COc1cccc(N2CCN(CC(=O)Nc3nnc(-c4ccccc4)s3)CC2)c1
Oc1ccc(N2CCN(C(c3ccncc3)c3nnnn3C3CCCC3)CC2)cc1 (centres undefined)
C1CCC2=NCCCN2CC1
CCOc1ccc(N(CC(=O)Nc2ccc(F)c(F)c2)S(=O)(=O)c2c(C)noc2C)cc1
COc1cc(Cl)c(C)cc1NC(=O)COC(=O)c1cnc(C)cn1
O=C(CC1CCCCC1)NCc1ccccn1
COc1ccccc1CNS(=O)(=O)c1ccc(NC(C)=O)cc1
COc1ccc(S(=O)(=O)NC2CCCCC2)c(C)c1C
Cc1nc2ccc(S(=O)(=O)NCC(=O)N3CCc4ccccc4C3)cc2s1
CCOc1ccccc1Nc1nc2ccccc2[nH]1
Cc1ccc2nc(-c3ccc4c(c3)OCCO4)cc(C(=O)O)c2c1
COc1ccc(C(=O)NCCc2nnc(SCc3nc4ccccc4c(=O)[nH]3)n2C)cc1
Cc1cc(NC(=O)c2cc3ccccc3o2)cc(C)c1OCC(=O)N1CCOCC1
Cc1c(C(=O)OCC(C)C)[nH]c2c1C(=O)CC(c1ccco1)C2 (centres undefined)
CC(NC(=O)c1ccc(F)cc1)C(c1cccs1)N1CCN(C)CC1 (centres undefined)
C=CCN1C(=O)C2(C(C#N)=C(N)Oc3n[nH]c(CCC)c32)c2ccccc21 (centres undefined)
CCOC(=O)c1c(NC(=O)OC)sc(C(=O)N(C)C)c1C
COc1ccc(N(C)C(=O)CCS(=O)(=O)c2cccc3nonc23)cc1
COc1ccc(CCNC(=O)CCN2C(=O)C3CC=CCC3C2=O)cc1OC (centres undefined)
O=C(Nc1ccccc1)c1cnc2n(c1=O)CCS2
C=CCn1cnc2c(NCc3ccccc3)ncnc21
Cc1cc(C)n(S(=O)(=O)c2cc(C(=O)O)c(Cl)cc2Cl)n1
CCOC(=O)C1=C(CN2CCOCC2)NC(=O)NC1c1cc(C)ccc1C (centres undefined)
O=C(O)CC(NC(=O)c1ccccc1NC(=O)c1ccccc1)C(=O)O (centres undefined)
COc1ccc2cc(CN(CCO)C(=O)c3ccc(Br)cc3)c(=O)[nH]c2c1
COc1cc(OC)cc(-c2nnc(SCC(=O)Nc3cc(C)on3)o2)c1
Cc1ccc(C(=O)OCC(=O)Nc2ccc3c(c2)OCO3)o1
Cc1cc2ccccc2c(=O)n1CC(=O)N(C)c1ccc(F)cc1
CC(Oc1ccccc1)C(=O)Nc1ccc(S(=O)(=O)NCC2CCCO2)cc1 (centres undefined)
Cn1c(NC(=O)c2cccc(Cn3cc(Cl)cn3)c2)nc2ccccc21
Cc1cc2c(s1)c1cnn(CC(=O)NCCc3ccccc3)c(=O)c1n2C
COc1ccc2c(c1)CCc1c(C(=O)N3CC4(C)CC3CC(C)(C)C4)noc1-2 (centres undefined)
O=C(Cn1ccc2ccccc2c1=O)NCCC(=O)N1CCN(C(=O)c2ccco2)CC1
CCN(CC)C1CCCCC1NS(=O)(=O)c1ccc(Cl)cc1 (centres undefined)
Cn1c(=O)cc(OCC(=O)N2CCN(c3cccc(C(F)(F)F)c3)CC2)c2ccccc21
